# Targets with the largest changes are over-represented here; the source holds about 21,000 in all.
# Compound: Cc1cc(ccc1-c1ccccc1)C(=O)N1CCCN(CC1)C(=O)CCl [compound 10]
# Assay: probe-labelled cysteine peptide fold change vs DMSO (competition) (log2 fold change); higher = less target engagement (more negative = stronger competition)
# Details: THP-1, incubation time: 4 h
# 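Also: competitive profiling in live THP-1 cells: cysteine peptides tagged with an iodoacetamide desthiobiotin (IA-DTB) probe, intensity after compound treatment relative to DMSO-treated cells.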
# Sequence of UniProt Q9H267 (Q9H267 whole entry, looked up): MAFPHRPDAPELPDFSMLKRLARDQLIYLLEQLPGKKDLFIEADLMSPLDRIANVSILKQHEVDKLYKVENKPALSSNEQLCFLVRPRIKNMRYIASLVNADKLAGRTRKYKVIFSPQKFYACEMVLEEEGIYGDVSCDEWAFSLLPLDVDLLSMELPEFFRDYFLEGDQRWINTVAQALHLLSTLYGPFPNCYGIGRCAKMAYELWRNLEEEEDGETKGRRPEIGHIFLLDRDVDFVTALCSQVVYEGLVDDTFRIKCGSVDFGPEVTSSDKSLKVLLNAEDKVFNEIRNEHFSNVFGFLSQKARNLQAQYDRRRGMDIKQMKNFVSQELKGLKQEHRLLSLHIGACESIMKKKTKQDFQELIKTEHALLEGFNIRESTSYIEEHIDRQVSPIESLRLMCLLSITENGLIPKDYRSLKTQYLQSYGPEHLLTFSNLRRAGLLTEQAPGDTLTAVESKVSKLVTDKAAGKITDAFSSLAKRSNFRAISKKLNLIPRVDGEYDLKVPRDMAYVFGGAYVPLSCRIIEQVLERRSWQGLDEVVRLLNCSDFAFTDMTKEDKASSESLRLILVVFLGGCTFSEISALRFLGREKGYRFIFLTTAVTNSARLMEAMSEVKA
# Sequence of UniProt O14530 (O14530 whole entry): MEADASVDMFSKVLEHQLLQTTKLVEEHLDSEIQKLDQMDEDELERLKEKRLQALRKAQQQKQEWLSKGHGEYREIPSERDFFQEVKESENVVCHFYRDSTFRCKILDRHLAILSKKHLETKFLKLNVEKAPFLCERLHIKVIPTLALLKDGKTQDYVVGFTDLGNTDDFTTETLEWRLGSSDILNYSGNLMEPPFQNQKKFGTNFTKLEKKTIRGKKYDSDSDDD
# Sequence of UniProt O15042 (O15042 whole entry, looked up): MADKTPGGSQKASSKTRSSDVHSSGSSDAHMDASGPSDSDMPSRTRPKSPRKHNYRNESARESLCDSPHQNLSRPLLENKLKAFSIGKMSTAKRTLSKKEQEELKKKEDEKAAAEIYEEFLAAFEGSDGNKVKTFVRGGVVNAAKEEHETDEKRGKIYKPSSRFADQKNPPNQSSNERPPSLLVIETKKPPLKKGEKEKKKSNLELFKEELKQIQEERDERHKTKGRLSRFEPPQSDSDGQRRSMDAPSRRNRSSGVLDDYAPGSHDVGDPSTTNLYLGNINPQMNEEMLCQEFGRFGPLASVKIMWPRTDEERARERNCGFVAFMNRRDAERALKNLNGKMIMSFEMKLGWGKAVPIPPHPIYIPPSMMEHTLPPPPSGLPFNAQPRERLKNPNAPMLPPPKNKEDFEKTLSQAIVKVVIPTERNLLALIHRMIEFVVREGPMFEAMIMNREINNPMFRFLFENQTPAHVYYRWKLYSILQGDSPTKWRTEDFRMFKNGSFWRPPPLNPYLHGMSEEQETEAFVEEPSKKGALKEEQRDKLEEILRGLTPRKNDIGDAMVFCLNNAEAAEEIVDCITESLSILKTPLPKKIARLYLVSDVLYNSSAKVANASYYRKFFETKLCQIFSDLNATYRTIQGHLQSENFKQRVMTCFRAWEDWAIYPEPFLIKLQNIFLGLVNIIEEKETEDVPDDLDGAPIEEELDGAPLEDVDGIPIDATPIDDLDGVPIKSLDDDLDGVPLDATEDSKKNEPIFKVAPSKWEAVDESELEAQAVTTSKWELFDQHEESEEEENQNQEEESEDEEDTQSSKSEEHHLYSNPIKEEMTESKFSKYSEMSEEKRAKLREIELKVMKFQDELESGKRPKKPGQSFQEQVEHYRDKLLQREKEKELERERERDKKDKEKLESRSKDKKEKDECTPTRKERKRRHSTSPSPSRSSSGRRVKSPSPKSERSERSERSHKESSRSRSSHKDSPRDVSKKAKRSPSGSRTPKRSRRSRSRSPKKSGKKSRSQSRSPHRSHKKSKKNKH
# Sequence of UniProt Q7Z4G4 (Q7Z4G4 whole entry): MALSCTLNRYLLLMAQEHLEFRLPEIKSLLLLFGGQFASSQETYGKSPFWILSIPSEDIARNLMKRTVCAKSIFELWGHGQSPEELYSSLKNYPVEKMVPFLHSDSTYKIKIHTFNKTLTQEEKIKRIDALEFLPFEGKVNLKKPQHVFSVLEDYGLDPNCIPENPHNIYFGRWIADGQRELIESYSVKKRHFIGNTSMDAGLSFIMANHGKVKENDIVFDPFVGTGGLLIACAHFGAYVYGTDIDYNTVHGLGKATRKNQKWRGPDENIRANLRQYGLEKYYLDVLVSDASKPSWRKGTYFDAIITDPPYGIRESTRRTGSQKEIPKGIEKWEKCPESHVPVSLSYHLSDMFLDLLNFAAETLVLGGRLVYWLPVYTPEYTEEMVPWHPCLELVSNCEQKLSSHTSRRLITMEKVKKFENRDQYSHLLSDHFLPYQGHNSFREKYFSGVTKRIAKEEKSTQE
# Sequence of UniProt Q9Y3C8 (Q9Y3C8 whole entry, looked up): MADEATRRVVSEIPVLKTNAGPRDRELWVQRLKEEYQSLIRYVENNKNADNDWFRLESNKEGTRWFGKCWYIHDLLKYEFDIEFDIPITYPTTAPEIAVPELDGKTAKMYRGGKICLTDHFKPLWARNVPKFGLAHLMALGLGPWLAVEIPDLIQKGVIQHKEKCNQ
# Sequence of UniProt Q9ULW0 (Q9ULW0 whole entry, looked up): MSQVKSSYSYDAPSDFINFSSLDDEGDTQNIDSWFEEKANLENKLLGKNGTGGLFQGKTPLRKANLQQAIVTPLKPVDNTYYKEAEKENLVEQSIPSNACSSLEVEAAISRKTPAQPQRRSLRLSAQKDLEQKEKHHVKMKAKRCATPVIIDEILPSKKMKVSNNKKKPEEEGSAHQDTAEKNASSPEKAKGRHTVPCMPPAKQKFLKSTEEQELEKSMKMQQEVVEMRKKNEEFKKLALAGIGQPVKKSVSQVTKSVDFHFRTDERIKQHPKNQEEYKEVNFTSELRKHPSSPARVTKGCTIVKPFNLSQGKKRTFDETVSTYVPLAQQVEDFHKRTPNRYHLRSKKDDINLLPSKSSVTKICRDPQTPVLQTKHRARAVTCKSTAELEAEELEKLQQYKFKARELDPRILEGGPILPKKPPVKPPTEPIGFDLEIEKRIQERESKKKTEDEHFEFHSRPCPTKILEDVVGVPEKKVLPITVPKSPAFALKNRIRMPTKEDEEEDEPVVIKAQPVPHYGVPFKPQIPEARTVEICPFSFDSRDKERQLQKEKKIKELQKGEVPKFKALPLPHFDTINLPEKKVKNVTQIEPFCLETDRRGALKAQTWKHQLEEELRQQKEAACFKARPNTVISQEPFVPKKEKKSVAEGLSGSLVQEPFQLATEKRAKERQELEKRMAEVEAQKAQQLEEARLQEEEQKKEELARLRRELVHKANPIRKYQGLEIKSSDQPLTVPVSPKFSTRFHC
# Sequence of UniProt Q9H3U1 (Q9H3U1 whole entry, looked up): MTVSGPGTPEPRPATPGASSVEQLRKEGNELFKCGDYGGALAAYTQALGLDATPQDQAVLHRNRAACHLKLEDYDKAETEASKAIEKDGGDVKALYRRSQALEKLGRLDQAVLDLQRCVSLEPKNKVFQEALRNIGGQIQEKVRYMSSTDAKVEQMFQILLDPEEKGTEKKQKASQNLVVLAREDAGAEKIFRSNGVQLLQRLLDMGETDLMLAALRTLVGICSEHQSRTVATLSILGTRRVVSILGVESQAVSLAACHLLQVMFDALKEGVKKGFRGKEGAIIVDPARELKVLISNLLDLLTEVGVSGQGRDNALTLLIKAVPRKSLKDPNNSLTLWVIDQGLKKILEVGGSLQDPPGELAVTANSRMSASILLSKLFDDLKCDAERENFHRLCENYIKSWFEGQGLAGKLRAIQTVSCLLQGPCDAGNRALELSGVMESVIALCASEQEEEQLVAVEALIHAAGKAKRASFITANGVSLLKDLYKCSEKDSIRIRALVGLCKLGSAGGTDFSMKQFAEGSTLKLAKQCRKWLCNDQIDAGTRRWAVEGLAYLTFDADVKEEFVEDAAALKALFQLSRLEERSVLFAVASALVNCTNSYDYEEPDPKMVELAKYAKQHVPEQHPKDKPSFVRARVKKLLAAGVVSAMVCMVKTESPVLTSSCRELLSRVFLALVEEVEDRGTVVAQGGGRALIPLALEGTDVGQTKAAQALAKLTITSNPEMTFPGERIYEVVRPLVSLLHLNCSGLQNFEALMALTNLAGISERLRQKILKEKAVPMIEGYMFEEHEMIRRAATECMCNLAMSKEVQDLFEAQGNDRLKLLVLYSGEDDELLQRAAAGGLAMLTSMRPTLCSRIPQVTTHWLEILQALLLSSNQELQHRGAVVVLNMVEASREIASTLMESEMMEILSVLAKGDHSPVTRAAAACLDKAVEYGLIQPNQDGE
# Sequence of UniProt Q8IV63 (Q8IV63 whole entry, looked up): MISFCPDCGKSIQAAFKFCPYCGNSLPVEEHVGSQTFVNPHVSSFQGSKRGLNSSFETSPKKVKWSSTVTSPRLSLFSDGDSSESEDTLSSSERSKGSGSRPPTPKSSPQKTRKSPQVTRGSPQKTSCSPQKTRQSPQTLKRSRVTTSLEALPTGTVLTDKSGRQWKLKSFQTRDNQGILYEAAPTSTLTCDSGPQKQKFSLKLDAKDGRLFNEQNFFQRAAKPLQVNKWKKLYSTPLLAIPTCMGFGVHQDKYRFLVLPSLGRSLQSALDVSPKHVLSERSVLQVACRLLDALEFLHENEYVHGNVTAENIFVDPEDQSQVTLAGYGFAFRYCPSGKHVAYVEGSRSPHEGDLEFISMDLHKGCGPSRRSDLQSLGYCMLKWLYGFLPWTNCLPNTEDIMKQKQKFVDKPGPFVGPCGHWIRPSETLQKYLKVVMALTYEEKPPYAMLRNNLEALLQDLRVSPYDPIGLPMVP
# Sequence of UniProt O14933 (O14933 whole entry, looked up): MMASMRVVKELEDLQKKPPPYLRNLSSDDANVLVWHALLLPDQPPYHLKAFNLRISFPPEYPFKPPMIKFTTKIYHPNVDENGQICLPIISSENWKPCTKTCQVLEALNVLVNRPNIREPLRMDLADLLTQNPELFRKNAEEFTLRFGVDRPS
Target,probe-labelled cysteine peptide fold change (10 µM),probe-labelled cysteine peptide fold change (50 µM)
VPS33B_Q9H267_259_CGSVDFGPEVTSSDK (UniProt Q9H267),0.169,0.293
UBAP2_Q5T6F2_71_NQDECIVALHDCNGDVNK (UniProt Q5T6F2),0.0613,-0.0464
UNC45A_Q9H3U1_503_ALVGLCK (UniProt Q9H3U1),0.0377,-0.217
UHRF1BP1L_A0JNW5_398_NGWANELLHEFECNVEMLK (UniProt A0JNW5),-0.0203,-0.158
TXNIP_Q9H3M7_170_VSCMFIPDGR (UniProt Q9H3M7),0.0303,-1.26
UBR7_Q8N806_137_YNDNFFGLYCICK (UniProt Q8N806),0.0481,-0.0777
TRRAP_Q9Y4A5_3535_IYPYLVMNDACLTESR (UniProt Q9Y4A5),-0.136,-0.0829
USP22_Q9UPT9_171_KITSNCTIGLR (UniProt Q9UPT9),-0.315,-0.757
UBL7_Q96S82_66_LQESVPDPELIDLIYCGR (UniProt Q96S82),-0.109,-0.328
UFC1_Q9Y3C8_116_ICLTDHFKPLWAR (UniProt Q9Y3C8),-0.183,-1.26
VPS13C_Q709C8_2289_GIEHSLIEENCGVVVESIQVTLECGLGHR (UniProt Q709C8),-0.105,-0.0661
UBR1_Q8IWV7_1101_EVLTCILCQEEQEVK (UniProt Q8IWV7),-0.162,0.733
TRIM25_Q14258_119_TCLVCMASFCQEHLQPHFDSPAFQDHPLQPPVR (UniProt Q14258),0.371,0.313
UBE2L6_O14933_86+98_IYHPNVDENGQICLPIISSENWKPCTK (UniProt O14933),-0.606,-1.39
U2SURP_O15042_918_EKDECTPTRK (UniProt O15042),-0.0489,0.231
USP9Y_O00507_674_DGQLWLCAPQAK (UniProt O00507),-0.00329,-0.161
TRIM59_Q8IWR1_208_SFLTALCDVGNLINQEYTPQIER<|>IFT80_Q9P2H3-3_208_SFLTALCDVGNLINQEYTPQIER (UniProt Q9P2H3+Q8IWR1),0.237,-0.00617

Target,probe-labelled cysteine peptide fold change (10 µM),probe-labelled cysteine peptide fold change (50 µM)
TXNRD2_Q9NNW7_279_GCAPSR (UniProt Q9NNW7),0.0601,1.36
TRRAP_Q9Y4A5_2513_STPIGTSCQGAMLPSITNVINLADSHDR (UniProt Q9Y4A5),0.223,0.295
USP11_P51784_894_DGHYTTFACNK (UniProt P51784),-0.051,-0.393
TXNIP_Q9H3M7_170_KVSCMFIPDGR (UniProt Q9H3M7),0.205,-1.47
VCPIP1_Q96JH7_517_NYSFPLNNLVCSYDSVK (UniProt Q96JH7),0.0884,0.1
TRMT11_Q7Z4G4_161_KPQHVFSVLEDYGLDPNCIPENPHNIYFGR (UniProt Q7Z4G4),-0.0115,-0.0241
TPX2_Q9ULW0_301_GCTIVK (UniProt Q9ULW0),0.583,0.294
TRAPPC13_A5PLN9_327_LSLEAIPDTVNLEEPFHITCK (UniProt A5PLN9),0.0844,0.00702
TXNDC9_O14530_94_ESENVVCHFYR (UniProt O14530),-0.0612,-0.0184
UBR4_Q5T4S7_4890_KQQGYSTVSHFNIVHYDCHLAAVR (UniProt Q5T4S7),0.0563,-0.151
UBR7_Q8N806_46_CSYSQGSVKR (UniProt Q8N806),-0.118,-0.607
VRK3_Q8IV63_418_FVDKPGPFVGPCGHWIRPSETLQK (UniProt Q8IV63),-0.347,-1.2
UBN1_Q9NPG3_711_VGGVLCTEEK (UniProt Q9NPG3),-0.0763,0.0664
TRIM25_Q14258_498_FTYCSQVLGLHCYK (UniProt Q14258),-1.23,-2.92
USP3_Q9Y6I4_98_CDDFVVNDTK (UniProt Q9Y6I4),-0.0308,-0.0909
TUBA3C_P0DPH7_4+20+25_MRECISIHVGQAGVQIGNACWELYCLEHGIQPDGQMPSDK<|>TUBA3D_P68363_4+20+25_MRECISIHVGQAGVQIGNACWELYCLEHGIQPDGQMPSDK<|>TUBA1B_Q6PEY2_4+20+25_MRECISIHVGQAGVQIGNACWELYCLEHGIQPDGQMPSDK<|>TUBA3E_Q9BQE3_4+20+25_MRECISIHVGQAGVQIGNACWELYCLEHGIQPDGQMPSDK (UniProt Q9BQE3+Q6PEY2+P68363+P0DPH7),0.318,0.131
TRIM24_O15164_127+134_CPVCSQECAER (UniProt O15164),0.118,-0.0216
